Our source for the growth values is PubChem BioAssay (NCI).

Holding throughout (experiment): NCI-60 one-dose screen, 48 h (100 = growth as untreated, 0 = no growth, -100 = all killed)
Conditions in all cases: 10 µM unless noted

Assay [1] concerns SK-MEL-2 melanoma.
For assay [2], the system named is EKVX NSCLC.
The test system of assay [3] is SN12C renal.
For assay [4], the system named is UO-31 renal.
Assay [5] relates to TK-10 renal.
Assay [6] relates to ACHN renal.
In assay [7] the test system is A498 renal.
For assay [8], the system named is CCRF-CEM leukemia.
The test system of assay [9] is MOLT-4 leukemia.
Assay [10] concerns SR leukemia.
The subject of assay [11] is RPMI-8226 leukemia.
Assay [12] concerns OVCAR-8 ovarian.
In assay [13] the test system is OVCAR-5 ovarian.
Assay [14] concerns OVCAR-4 ovarian.
Assay [15] deals with IGROV1 ovarian.
For assay [16], the system named is OVCAR-3 ovarian.
In assay [17] the test system is HS 578T breast.
The test system of assay [18] is NCI/ADR-RES ovarian.
For assay [19], the system named is SK-OV-3 ovarian.

This is part of a sample that, as a whole, favours compounds with a hit. Of some 83,000 tested, about 20% had one in any assay.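 Step 1: grow cells in 96-well plates. Step 2: add test compound at a single concentration. Step 3: incubate 48 h. Step 4: record percent growth.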 Unmarked numbers belong to inactive results. Calls of active or inactive are those of the source. The calls were made as follows: active = growth percent below 10; inactive = the rest.

Take `CC(C)(C)c1cc(C(C)(C)C)cc(S(=O)(=O)Nc2cc3ccccc3cc2C(=O)NCCN)c1`: the growth in assay [1] was 62.3%; in assay [2] it was 89.5%; in [3], 46.6%; in assay [4] it was 53.2%; in assay [5], 78.8%; in [6] it was 70.9%. The growth was -2.57% (active) in assay [7]; 57.7% in assay [8]; 77% in [9]; -32.1% (active) in assay [10]; -5.61% (active) in [11]; 5.01% (active) in assay [12]. In addition, the growth was 94.8% in assay [13]; 70.6% in assay [14]; 62.3% in assay [15]; 70.5% in assay [16]; 73.2% in assay [17]; 82% in assay [18].

For `CC(=O)c1cc2c(N)c(C(=O)Nc3ccccc3)sc2nc1C`, the growth in [1] is 33.3%; in assay [2], 70.1%; in assay [3], 90.8%; in assay [4], 90.8%; in [5], 76.4%; in assay [6] it was 91.7%. Moreover, the growth was 22% in assay [7]; 84.5% in [8]; 85.6% in assay [9]; 51.8% in assay [10]; 89% in assay [11]; 93.9% in assay [12]. Also, the growth is 96% in assay [13]; 88.9% in assay [14]; 28.8% in [19]; 83.9% in assay [15]; 90% in [16]; 69.8% in assay [17]. Moreover, the growth in assay [18] is 75.9%.

Regarding `COc1ccc2c(c1)c(-c1nonc1-c1cn(C)c3ccccc13)cn2C`, the growth in assay [1] is 41.4%; in assay [2], 51.7%; in assay [3] it was 47.8%; in [4] it was 35.1%; in assay [5], 59.2%; in [6] it was 48.6%. Also, the growth in assay [7] is 3.63% (active); in assay [8], 25.7%; in assay [9], 30.2%; in assay [10], 30.1%; in assay [11], 21.2%; in assay [12], 35.6%. Moreover, the growth in assay [13] is 52%; in [14], 45.5%; in [19] it was 44.6%; in assay [15], 42.5%; in assay [16], 3.08% (active); in assay [18], 17.1%.

As for `O=C(Cc1ccc(/C=C/C(=O)c2ncc[nH]2)cc1)Nc1ccc(F)cc1`, the growth is 79.1% in [1]; 34.8% in assay [2]; 17.4% in assay [3]; 17.2% in assay [4]; 35.9% in assay [5]; 46.4% in assay [6]. The growth was 66.9% in assay [7]; 2.63% (active) in assay [8]; 14.7% in assay [9]; -2.77% (active) in [10]; -17.9% (active) in [11]; -6.92% (active) in [12]. In addition, the growth in [13] is 49.1%; in assay [14] it was 36.6%; in [19] it was 52%; in assay [15] it was 39%; in [16], 2.36% (active); in [17], 35.4%. Moreover, in assay [18], the growth is 14.5%.

For `CSc1ccc(SC2c3ccc(C)cc3Oc3nc(N)c(C#N)c(N)c32)cc1` (centres undefined), the growth in assay [1] is -58.9% (active); in [2], -48.6% (active); in [3] it was -98% (active); in [4] it was -99.2% (active); in assay [5], -97% (active); in assay [6], -96.6% (active). In addition, the growth in assay [7] was 4.22% (active); in assay [8], -37% (active); in [9] it was -17.9% (active); in assay [10], -22.9% (active); in assay [11], -38% (active); in assay [12], -92% (active). Further, the growth was -80.8% (active) in [13]; -94.8% (active) in [14]; 15.1% in assay [19]; -86.2% (active) in [15]; -94.7% (active) in assay [16]; -8.07% (active) in assay [17]. Besides, the growth in [18] is -18.6% (active).

`COc1cc(-c2ccc3c(c2)NC(=O)/C3=C\c2ccc[nH]2)ccc1O`: the growth in assay [1] is 31.4%; in assay [2], 35.6%; in [3] it was 27.5%; in assay [4] it was 14.5%; in assay [5], 35.7%; in assay [6], 11.6%. The growth was 64% in assay [7]; 12.3% in [8]; 10.3% in assay [9]; 8.9% (active) in assay [10]; 6.57% (active) in assay [11]; 18.5% in assay [12]. Besides, the growth was 48.2% in [13]; 52.4% in assay [14]; 30.7% in [19]; 26.3% in assay [15]; 9.59% (active) in assay [16]; 53.9% in assay [17]. Also, the growth in assay [18] is 12.7%.

As to `COc1ccc(S(=O)(=O)N2CC3(COC3)C2)cc1NC(=O)c1[nH]c(C)c2c1CCCCC2=O`, the growth was 62.7% in [1]; 58.2% in assay [2]; 54.9% in [3]; 40.4% in [4]; 17.5% in [5]; 60.4% in assay [6]. In addition, the growth in assay [7] is 69.8%; in assay [8], 72.5%; in assay [9] it was 76.4%; in assay [10], 51.3%; in assay [11], 25.8%; in assay [12], 54.2%. Further, the growth was 61.1% in [13]; 56.6% in assay [14]; 44% in [15]; 54.4% in assay [16]; 26.7% in assay [17]; 91.1% in [18].

On to `COc1ccc(O)c(N=Nc2nccs2)c1`, for which the growth is 91.6% in assay [1]; 54.3% in assay [2]; 99.4% in assay [3]; 61.1% in assay [4]; 106% in assay [5]; 28.7% in assay [6]. Further, the growth was 88.4% in [7]; 3.48% (active) in assay [8]; 7.26% (active) in assay [9]; 13.4% in assay [10]; 25.3% in assay [11]; 52.1% in [12]. Besides, the growth was 120% in [13]; 37.1% in assay [14]; 85.2% in assay [19]; 70.2% in [15]; 39.9% in assay [16]; 103% in assay [17]. Also, in assay [18], the growth is 53.6%.
